# Sampled rows, rich in hits. Any-hit rate of the full collection: about 4.1%.
# MEKK2mut PB1 HTS = MEK5 binding signal on mutant MEKK2 PB1, primary screen, biochemical, multiplex bead flow cytometry, Alexa488-MEK5 | percent response, % at 10 µM | AID 1530, 2009 | 290,000 compounds, 0.35% hits | Alexa488-MEK5 binding to MEKK2 mutant; in the data active = percent response above about 24%, passing the limit was not always enough
# MEKK3 PB1 HTS = modulators of MEKK3-MEK5 PB1 binding, primary screen, biochemical, wildtype MEKK3, multiplex bead flow cytometry, Alexa488-MEK5. 290,000 compounds, 1.4% hits. bead-based flow cytometry, Alexa488-MEK5 binding to MEKK3; actives lie on both sides; 0 = blocked by unlabeled MEK5, 100 = vehicle. binding response (% of control), % at 10 µM. AID 1529, 2009;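 active = binding response more than 3 SD above or below the average of its plate-row segment, actives on both sides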;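 note: Alexa488 bead fluorescence after subtracting the streptavidin-only scavenger bead signal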
# Target sequence (Q99759 whole entry, looked up): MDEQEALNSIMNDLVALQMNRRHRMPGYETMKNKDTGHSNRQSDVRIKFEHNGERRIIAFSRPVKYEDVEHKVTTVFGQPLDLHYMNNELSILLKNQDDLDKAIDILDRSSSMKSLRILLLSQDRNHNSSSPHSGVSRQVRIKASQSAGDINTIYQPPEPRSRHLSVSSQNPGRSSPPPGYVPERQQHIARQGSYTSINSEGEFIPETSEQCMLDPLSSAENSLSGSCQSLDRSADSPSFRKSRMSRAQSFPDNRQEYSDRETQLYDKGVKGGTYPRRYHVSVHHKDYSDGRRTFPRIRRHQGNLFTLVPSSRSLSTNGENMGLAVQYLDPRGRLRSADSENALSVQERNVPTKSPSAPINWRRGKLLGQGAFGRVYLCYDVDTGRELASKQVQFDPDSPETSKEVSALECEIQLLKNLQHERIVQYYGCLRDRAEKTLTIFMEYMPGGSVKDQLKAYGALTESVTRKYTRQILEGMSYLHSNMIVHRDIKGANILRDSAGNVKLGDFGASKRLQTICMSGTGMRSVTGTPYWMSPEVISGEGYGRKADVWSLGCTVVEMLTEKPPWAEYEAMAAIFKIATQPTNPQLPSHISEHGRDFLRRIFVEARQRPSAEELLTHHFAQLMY
# CHT allo act = CHT positive allosteric modulators, primary screen, cell-based, membrane potential dye, choline EC20 | High affinity choline transporter 1 (Homo sapiens), Q9GZV3 | CHT-expressing cells; stronger effect = higher value; LV-AA mutant CHT in HEK293 cells | B-score at 10 µM | 310,000 compounds, 0.49% hits | AID 488977, 2010;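 active = initial fluorescence not abnormally high and integrated response B-score, plate-corrected, over 3 SD above library mean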
# CHT block = inhibitors of human choline transporter CHT; High affinity choline transporter 1 (Homo sapiens), Q9GZV3; CHT-expressing cells, membrane potential dye, choline response; stronger effect = lower value; B-score at 10 µM; 310,000 compounds, 0.86% hits; AID 488975, 2010;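 active = B-score over 3 SD under the library average, and starting fluorescence ratio not unusually high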;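 note: choline stimulus applied at its EC90 after an EC20 pre-addition; B-score computed on integrated fluorescence ratio after choline addition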
# SUMO Mot1 rescue = yeast Mot1-301 growth rescue at high temperature, primary screen, SUMOylation pathway inhibitor project, S. cerevisiae, ATP luminescence, 38.5C; S. cerevisiae Mot1-301 growth rescue; percent above DMSO median, 100 means doubled; growth rescue, % at 18.8 µM; 320,000 compounds, 1% hits;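 active = every valid replicate shows activation above 250% relative to neutral control wells; inactive = the rest, any valid replicate at or below 250%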;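 note: OY570 slx delta 5 strain wells were the positive control but not used for scaling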
# MEKK2 WT-MEK5 = modulators of MEK5 binding to wildtype MEKK2, primary screen, biochemical, multiplex bead flow cytometry, Alexa488-MEK5; binding response (% of control), % at 10 µM; Alexa488-MEK5 binding to MEKK2 WT; actives lie on both sides; 290,000 compounds, 1.1% hits; Mitogen-activated protein kinase kinase kinase 2 (Homo sapiens), Q9Y2U5; AID 1531, 2009; in the data active = binding response below about 67% or above about 130%
# MEKK2wt confirm = modulators of MEK5 binding to wildtype MEKK2, confirmation, biochemical, single concentration, multiplex bead flow cytometry; shares compounds with MEKK3 PB1 HTS; AID 1892, 2009; binding response (% of control), % at 10 µM; 5,900 compounds, 2.4% hits; Alexa488-MEK5 binding to MEKK2 WT; actives lie on both sides; in the data active = binding response below about 16% or above about 210%; inactive = in between
# MEKK2mut confirm = mutant MEKK2 PB1-MEK5 binding signal retest – biochemical, single concentration, multiplex bead flow cytometry, confirmation | Alexa488-MEK5 binding to MEKK2 mutant | 5,900 compounds, 2% hits | shares compounds with MEKK3 PB1 HTS | percent response, % at 10 µM; in the data active = percent response mostly above about 71%, no sharp cut-off; inactive = mostly below about 38%;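 note: higher means compound restores mutant binding toward wildtype level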
# MEKK3 confirm = MEKK3 wild-type PB1 binding to MEK5, inhibitors, confirmation, biochemical, bead multiplex flow cytometry, single concentration, wildtype; binding response (% of control), % at 10 µM; 5,900 compounds, 1.8% hits; Alexa488-MEK5 binding to MEKK3; stronger effect = lower value; shares compounds with MEKK3 PB1 HTS;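 active = binding response below 72% of control, or above a set upper limit, though filed actives all read lower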;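 note: 100% = DMSO only wells and 0% = binding blocked by excess unlabeled MEK5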
# Starred values were filed as active, the others as inactive; i = inactive; nt = no result shown; [ ] = dose if it differs, or a comment.
SMILES,MEKK2mut PB1 HTS,MEKK3 PB1 HTS,CHT allo act,CHT block,SUMO Mot1 rescue,MEKK2 WT-MEK5,MEKK2wt confirm,MEKK2mut confirm,MEKK3 confirm
Cc1ccc2c(c1)c1c(n2CC(O)CN2CCCCCC2)CCCC1 (stereo not drawn),14.0,106.0,i,i,-11.1,123.0,nt,nt,nt
CC(C)OCC(O)CN1CCC(Cc2ccccc2)CC1 (stereo not drawn),1.0,101.0,i,i,3.8,104.0,nt,nt,nt
CC1CC(C)CN(C(=O)COC(=O)c2cccc([N+](=O)[O-])c2)C1 (stereo not drawn),-16.0,48.0*[inhibitor],i,i,5.6,50.0,100.0,-4.0,106.0
COc1ccc(N=C2S/C(=C\c3ccc(N4CCOCC4)o3)C(=O)N2CCc2c[nH]c3ccccc23)cc1,99.0*,107.0,i,i,14.1,161.0*,88.0,-25.0,91.0
Cc1cc(C)cc(C(N)=Nc2cccc(C#N)c2)c1,4.0,103.0,i,i,-4.9,104.0,nt,nt,nt
Cc1cc(-c2csc(N)n2)c(C)n1CCc1ccccc1,7.0,94.0,i,i,nt,56.0*[inhibitor],103.0,0.0,93.0
COC(=O)C(F)(F)Sc1c(C)[nH]c2ccccc12,-8.0,79.0*[inhibitor],i,i,6.5,86.0,105.0,9.0,106.0
Cc1ccc2c(C)c(C(=O)N3CCN(c4ncccn4)CC3)oc2c1C,-3.0,100.0,nt,nt,nt,102.0,nt,nt,nt
CC1CC(C)CN(C(=O)COC(=O)COc2ccc(C#N)cc2)C1 (stereo not drawn),nt,nt,nt,nt,-0.1,nt,nt,nt,nt
O=C(O)CCCC(=O)N1CCN(c2nc(-c3ccccc3Cl)c3cc(Br)ccc3n2)CC1,26.0*,119.0,i,i,-1.0,119.0,97.0,-7.0,98.0
COc1cc(/C=N/n2cnnc2)ccc1OC(=O)c1ccncc1,-9.0,56.0*[inhibitor],i,i,12.2,70.0,97.0,-5.0,98.0
CC1CCCCN1CCNC(=O)c1ccc2c(=O)n(CCc3ccccc3)c(=O)[nH]c2c1 (stereo not drawn),nt,nt,i,i,-4.8,nt,nt,nt,nt
CCOC(=O)c1sc(N)c(C#N)c1CSc1nnc(C2CCCCC2)n1N,-20.0,0.0*[inhibitor],i,i,-11.5,-1.0*[inhibitor],98.0,2.0,103.0
CCOC(=O)C1CSC2(CCC(c3ccccc3)CC2)N1 (stereo not drawn),9.0,146.0*,i,i,16.9,136.0,99.0,-2.0,98.0
CCC(C)c1ccc(OCC(=O)Nc2ccc3[nH]c(=O)[nH]c3c2)cc1 (stereo not drawn),1.0,198.0*,i,i,49.0,111.0,106.0,5.0,105.0
COc1ccc(NC(=O)COc2ccccc2)cc1Cl,4.0,110.0,i,i,-25.1,111.0,nt,nt,nt
Cc1nn(C)c(C(=O)N2CCN(C(=O)c3ccco3)CC2)c1Br,-17.0,82.0,i,i,17.1,34.0*[inhibitor],101.0,6.0,103.0
Cc1ccc(OCC(=O)c2c(N)n(C)c(=O)n(C)c2=O)c([N+](=O)[O-])n1,nt,nt,nt,nt,3.1,nt,nt,nt,nt
C[C@@H]1CCC(=O)N(CC[C@H](Oc2ccccc2)c2ccccc2)CC1,-4.0,99.0,i,i,-9.2,100.0,nt,nt,nt
CC(C)C[C@@H](CN=[N+]=[N-])N1CCN(Cc2ccccc2)CCC1=O,1.0,103.0,i,i,-1.5,106.0,nt,nt,nt
Clc1ncc(CN2CCN(c3ccccc3)CC2)s1,1.0,103.0,i,i,45.8,100.0,nt,nt,nt
COc1ccc(CNC(=O)C(c2ccncc2)N(C(=O)Cc2cccs2)c2ccc(C)cc2)cc1 (stereo not drawn),-11.0,81.0*[inhibitor],i,i,67.8,86.0,107.0,10.0,104.0
CC(C)C(NC(=O)CNC(=O)OC(C)(C)C)C(=O)NCc1ccc(Cl)cc1 (stereo not drawn),-18.0,88.0,i,i,-17.4,48.0*[inhibitor],104.0,-3.0,98.0
Cc1ccc(S(=O)(=O)N(Cc2ccc(C(F)(F)F)cc2)C(=O)N2CCN(C)CC2)cc1,nt,nt,i,i,170.2,nt,nt,nt,nt
COc1ccc(-c2csc(-c3ccccc3)n2)c(OC)c1,1.0,103.0,i,i,14.7,104.0,nt,nt,nt
SMILES,MEKK2mut PB1 HTS,MEKK3 PB1 HTS,CHT allo act,CHT block,SUMO Mot1 rescue,MEKK2 WT-MEK5,MEKK2wt confirm,MEKK2mut confirm,MEKK3 confirm
CCOC(=O)c1cnc2ccc(OCC)cc2c1NCCN1CCOCC1,-12.0,100.0,i,i,2.1,91.0,nt,nt,nt
Cc1ccc(-c2c[n+](CC(=O)N3c4ccccc4Sc4ccccc43)c3n2CCC3)cc1,29.0,105.0,i,i,155.4,152.0*,129.0,27.0,103.0
N#C/C(=C\c1ccccc1OCc1ccc(C(=O)O)cc1)c1ccccc1,-14.0,50.0*[inhibitor],i,i,-6.5,55.0,110.0,2.0,100.0
Cc1cccc(NC(=S)N2CCN(c3ccc(F)cc3)CC2)c1,-15.0,71.0,i,i,35.5,83.0,nt,nt,nt
CCN1CCN(Cc2ccc(NC(=O)c3ccc(C)c(NC(=O)c4cccc(-c5cn[nH]c(=O)c5)c4)c3)cc2C(F)(F)F)CC1,29.0*,108.0,i,i,-22.8,169.0*,143.0,20.0,99.0
CCCCNC(=S)N(C)/N=C/c1ccc(OCC(=O)Nc2c(C)cc(C)cc2C)c(OC)c1,-1.0,129.0*,i,i,2.3,98.0,107.0,0.0,104.0
COc1ccc(CN2CCNC(=O)C2CC(=O)N(C)Cc2ccon2)c(F)c1 (stereo not drawn),6.0,100.0,i,i,0.4,104.0,nt,nt,nt
COc1ccc(C)cc1-n1nnnc1SCC1CCCO1 (stereo not drawn),24.0*,103.0,i,i,-14.9,103.0,114.0,17.0,106.0

# Bioassay records from PubChem BioAssay.
